Assay results reported in the supplement of paper PMC11001985.
A number with no mark means an inactive call.

What follows are targets tested with C#CCNC(=O)CCSSCCC(=O)NCCc1ccc(C=O)c(C=O)c1 (assay: lysine labeling ratio R10:1 (500 µM / 50 µM probe), SILAC-ABPP in living cells; higher = lower intrinsic lysine reactivity toward the probe, active = 2 or less). Conditions: HeLa; probe concentrations 500 vs 50 µM.
Outline: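 Measurements came from LC-MS/MS on a TIMS-TOF Pro of mixed SILAC light and heavy HeLa lysates after click to biotin-azide, trypsin digestion, neutravidin capture, DTT release and alkylation. Before lysis, the living cells sat in PBS at room temperature with 50 µM or 500 µM of an alkyne-tagged, disulfide-linked lysine probe, and labels were swapped forward and reverse. R per lysine is the median across both swap directions of the filtered median high-probe/low-probe MS1 peptide ratio. The cap is 20.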

Chain of UniProt P19827 (P19827 whole entry): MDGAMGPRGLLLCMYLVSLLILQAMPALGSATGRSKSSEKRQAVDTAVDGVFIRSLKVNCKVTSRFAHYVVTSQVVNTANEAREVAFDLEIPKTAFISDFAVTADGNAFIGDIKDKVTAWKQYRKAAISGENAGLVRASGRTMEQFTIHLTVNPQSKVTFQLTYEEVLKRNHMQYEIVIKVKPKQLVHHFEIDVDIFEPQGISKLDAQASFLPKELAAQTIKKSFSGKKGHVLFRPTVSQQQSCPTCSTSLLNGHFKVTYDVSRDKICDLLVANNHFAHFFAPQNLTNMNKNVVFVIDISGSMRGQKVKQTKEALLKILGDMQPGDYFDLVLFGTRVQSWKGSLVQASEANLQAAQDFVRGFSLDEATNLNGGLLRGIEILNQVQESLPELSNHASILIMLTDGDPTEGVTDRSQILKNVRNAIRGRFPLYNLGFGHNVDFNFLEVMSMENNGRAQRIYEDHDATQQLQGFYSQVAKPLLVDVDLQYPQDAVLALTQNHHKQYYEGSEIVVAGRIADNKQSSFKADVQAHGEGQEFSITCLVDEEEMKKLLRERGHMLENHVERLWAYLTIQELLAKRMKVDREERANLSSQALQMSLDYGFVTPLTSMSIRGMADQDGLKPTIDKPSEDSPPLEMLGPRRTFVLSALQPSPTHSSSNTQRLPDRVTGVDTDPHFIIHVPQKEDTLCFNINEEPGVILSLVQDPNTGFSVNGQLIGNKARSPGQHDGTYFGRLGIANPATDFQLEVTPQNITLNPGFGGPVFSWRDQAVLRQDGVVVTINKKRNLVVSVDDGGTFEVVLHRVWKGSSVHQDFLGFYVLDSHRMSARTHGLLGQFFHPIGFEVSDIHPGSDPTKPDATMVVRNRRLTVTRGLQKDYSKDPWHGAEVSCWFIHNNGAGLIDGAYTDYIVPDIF
Chain of UniProt Q86UE4 (Q86UE4 whole entry): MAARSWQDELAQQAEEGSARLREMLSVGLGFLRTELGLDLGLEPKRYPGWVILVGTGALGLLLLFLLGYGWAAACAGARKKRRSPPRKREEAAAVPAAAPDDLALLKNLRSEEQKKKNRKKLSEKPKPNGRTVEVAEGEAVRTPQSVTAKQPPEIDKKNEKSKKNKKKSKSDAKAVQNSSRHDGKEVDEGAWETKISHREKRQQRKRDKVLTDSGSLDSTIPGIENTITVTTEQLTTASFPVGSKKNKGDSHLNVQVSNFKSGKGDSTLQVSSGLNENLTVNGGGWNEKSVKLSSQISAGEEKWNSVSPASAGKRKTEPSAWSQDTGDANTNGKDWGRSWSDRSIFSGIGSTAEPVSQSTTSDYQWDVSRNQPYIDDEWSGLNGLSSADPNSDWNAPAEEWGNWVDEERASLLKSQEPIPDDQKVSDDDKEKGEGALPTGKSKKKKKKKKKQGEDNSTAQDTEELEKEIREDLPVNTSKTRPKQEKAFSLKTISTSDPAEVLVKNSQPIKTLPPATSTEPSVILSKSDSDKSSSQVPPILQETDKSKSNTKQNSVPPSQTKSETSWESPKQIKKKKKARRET
Chain of UniProt P08962 (P08962 whole entry): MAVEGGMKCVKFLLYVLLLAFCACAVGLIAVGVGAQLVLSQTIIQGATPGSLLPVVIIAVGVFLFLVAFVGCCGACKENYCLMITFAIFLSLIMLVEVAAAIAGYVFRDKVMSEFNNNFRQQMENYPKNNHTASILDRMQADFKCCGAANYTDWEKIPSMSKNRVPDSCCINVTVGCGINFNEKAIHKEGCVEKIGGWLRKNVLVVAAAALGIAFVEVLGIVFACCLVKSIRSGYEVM
Chain of UniProt Q13813 (Q13813 whole entry): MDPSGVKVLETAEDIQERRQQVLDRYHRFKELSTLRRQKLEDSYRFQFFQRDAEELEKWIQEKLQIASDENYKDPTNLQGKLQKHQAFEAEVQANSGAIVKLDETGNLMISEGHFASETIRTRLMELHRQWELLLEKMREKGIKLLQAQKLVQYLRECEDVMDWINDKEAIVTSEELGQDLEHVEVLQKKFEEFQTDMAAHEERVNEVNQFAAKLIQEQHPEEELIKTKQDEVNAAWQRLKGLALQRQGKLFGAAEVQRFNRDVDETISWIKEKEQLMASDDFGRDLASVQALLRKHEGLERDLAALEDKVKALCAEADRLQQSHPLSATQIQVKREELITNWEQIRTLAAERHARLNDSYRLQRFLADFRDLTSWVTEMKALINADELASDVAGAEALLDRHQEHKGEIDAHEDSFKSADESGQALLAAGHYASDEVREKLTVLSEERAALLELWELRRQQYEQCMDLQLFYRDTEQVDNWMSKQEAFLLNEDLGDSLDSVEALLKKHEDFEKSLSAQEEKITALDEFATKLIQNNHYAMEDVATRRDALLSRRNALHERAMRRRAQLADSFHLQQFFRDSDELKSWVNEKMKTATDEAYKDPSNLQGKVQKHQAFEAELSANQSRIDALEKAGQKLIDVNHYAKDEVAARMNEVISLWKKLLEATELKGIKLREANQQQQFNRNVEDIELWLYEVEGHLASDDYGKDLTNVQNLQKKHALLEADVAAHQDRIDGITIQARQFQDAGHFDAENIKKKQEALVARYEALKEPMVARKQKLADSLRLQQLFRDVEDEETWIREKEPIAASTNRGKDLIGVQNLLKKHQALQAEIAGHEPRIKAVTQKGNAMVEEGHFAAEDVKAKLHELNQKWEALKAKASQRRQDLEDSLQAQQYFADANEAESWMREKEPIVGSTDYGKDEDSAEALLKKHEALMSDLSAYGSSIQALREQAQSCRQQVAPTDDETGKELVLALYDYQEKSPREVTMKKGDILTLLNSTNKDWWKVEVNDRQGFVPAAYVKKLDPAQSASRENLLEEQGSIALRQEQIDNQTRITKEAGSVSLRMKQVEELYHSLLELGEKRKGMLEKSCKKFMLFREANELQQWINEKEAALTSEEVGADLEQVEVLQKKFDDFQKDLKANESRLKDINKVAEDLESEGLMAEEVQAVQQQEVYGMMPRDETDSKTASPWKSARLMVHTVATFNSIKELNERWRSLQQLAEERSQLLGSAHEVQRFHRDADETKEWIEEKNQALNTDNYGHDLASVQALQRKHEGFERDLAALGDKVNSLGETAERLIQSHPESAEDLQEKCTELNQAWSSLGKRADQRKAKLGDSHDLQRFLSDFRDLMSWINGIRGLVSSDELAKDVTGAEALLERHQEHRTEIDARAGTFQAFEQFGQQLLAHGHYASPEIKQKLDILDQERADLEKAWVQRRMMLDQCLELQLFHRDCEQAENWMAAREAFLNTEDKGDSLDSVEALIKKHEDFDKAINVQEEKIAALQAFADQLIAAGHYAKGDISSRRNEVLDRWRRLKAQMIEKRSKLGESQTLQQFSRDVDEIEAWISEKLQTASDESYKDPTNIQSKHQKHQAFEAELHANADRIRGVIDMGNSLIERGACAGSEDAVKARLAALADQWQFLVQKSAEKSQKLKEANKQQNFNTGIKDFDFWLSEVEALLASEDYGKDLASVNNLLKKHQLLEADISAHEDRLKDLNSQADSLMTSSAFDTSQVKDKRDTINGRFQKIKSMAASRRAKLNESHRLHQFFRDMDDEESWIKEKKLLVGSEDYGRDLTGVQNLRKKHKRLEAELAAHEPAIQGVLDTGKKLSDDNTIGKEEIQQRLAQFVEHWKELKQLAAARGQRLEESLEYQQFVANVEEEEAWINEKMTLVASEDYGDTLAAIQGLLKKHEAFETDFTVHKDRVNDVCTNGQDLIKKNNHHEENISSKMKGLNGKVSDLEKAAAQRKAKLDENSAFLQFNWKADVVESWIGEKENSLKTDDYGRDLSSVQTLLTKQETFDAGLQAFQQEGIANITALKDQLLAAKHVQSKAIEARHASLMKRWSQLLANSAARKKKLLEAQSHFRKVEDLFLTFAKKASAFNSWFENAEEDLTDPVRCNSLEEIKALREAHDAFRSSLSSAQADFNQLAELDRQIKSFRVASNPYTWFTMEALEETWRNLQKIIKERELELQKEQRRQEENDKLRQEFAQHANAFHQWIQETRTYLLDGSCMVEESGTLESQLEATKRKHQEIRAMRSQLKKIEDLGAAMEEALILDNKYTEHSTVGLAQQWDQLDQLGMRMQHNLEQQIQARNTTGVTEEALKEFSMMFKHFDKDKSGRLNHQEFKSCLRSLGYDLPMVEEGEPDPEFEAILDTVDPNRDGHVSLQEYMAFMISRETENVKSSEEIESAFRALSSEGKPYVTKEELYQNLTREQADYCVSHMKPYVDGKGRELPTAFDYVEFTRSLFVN
Chain of UniProt P30533 (P30533 whole entry): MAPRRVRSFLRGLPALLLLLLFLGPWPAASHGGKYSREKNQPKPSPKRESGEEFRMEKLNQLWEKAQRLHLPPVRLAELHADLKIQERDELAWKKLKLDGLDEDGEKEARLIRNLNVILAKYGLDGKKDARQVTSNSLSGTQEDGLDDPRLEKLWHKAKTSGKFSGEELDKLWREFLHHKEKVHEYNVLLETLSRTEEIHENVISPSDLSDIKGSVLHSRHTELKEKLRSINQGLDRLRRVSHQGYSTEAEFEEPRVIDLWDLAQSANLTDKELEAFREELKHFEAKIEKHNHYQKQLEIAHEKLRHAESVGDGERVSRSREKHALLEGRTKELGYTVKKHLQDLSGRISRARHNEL
Chain of UniProt Q02790 (Q02790 whole entry): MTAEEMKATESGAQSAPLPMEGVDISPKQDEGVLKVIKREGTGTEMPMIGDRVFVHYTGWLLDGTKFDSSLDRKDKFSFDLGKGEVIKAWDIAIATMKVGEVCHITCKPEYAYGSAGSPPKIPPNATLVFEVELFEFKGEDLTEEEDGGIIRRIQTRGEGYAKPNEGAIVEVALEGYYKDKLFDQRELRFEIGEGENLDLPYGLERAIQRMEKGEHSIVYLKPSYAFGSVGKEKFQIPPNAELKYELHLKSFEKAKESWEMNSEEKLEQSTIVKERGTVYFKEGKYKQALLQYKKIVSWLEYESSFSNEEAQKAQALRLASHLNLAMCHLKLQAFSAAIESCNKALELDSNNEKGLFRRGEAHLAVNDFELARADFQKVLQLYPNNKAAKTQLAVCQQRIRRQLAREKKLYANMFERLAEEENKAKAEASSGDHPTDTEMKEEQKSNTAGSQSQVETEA

Row | Target | lysine labeling ratio R10:1
1 | UniProt Q15303 (lysine site: K109) | 1.9 (active)
2 | HNRNPA1 (lysine site: K350) (UniProt P09651) | 3.42
3 | SEMA4D (lysine site: K219) (UniProt Q92854) | 2.27
4 | UniProt Q86UP0 (lysine site: K324) | 1.82 (active)
5 | MSN (lysine site: K316) (UniProt P26038) | 1.47 (active)
6 | ATP1B1 (lysine site: K277) (UniProt P05026) | 17.2
7 | FKBP4 (lysine site: K181) (UniProt Q02790) | 1.43 (active)
8 | HNRNPU (lysine site: K614) (UniProt Q00839) | 2.36
9 | ANTXR1 (lysine site: K94) (UniProt Q9H6X2) | 2.11
10 | DDX3X (lysine site: K491) (UniProt O00571) | 2.59
11 | LRPAP1 (lysine site: K65) (UniProt P30533) | 4.18
12 | PRDX6 (lysine site: K56) (UniProt P30041) | 3.23
13 | PA2G4 (lysine site: K288) (UniProt Q9UQ80) | 0.997 (active)
14 | UniProt Q15149 (lysine site: K746) | 2.49
15 | UniProt Q13275 (lysine site: K239) | 1.5 (active)
16 | CDH2 (lysine site: K223) (UniProt P19022) | 2.63
17 | UniProt Q99466 (lysine site: K1372) | 9.22
18 | UniProt P26639 (lysine site: K36) | 3.28
19 | UniProt P21589 (lysine site: K67) | 2.8
20 | UniProt P62829 (lysine site: K75) | 4.96

Row | Target | lysine labeling ratio R10:1
21 | UniProt P55072 (lysine site: K236) | 2.76
22 | UniProt P62249 (lysine site: K130) | 4.97
23 | IGSF3 (lysine site: K92) (UniProt O75054) | 2.4
24 | CALD1 (lysine site: K674) (UniProt Q05682) | 2.25
25 | PGK1 (lysine site: K146) (UniProt P00558) | 1.57 (active)
26 | UniProt P62249 (lysine site: K73) | 3.59
27 | ECE1 (lysine site: K177) (UniProt P42892) | 7.91
28 | SPTAN1 (lysine site: K1419) (UniProt Q13813) | 0.907 (active)
29 | CD63 (lysine site: K110) (UniProt P08962) | 5.07
30 | ITIH1 (lysine site: K125) (UniProt P19827) | 4.42
31 | FSCN1 (lysine site: K74) (UniProt Q16658) | 1.36 (active)
32 | PVR (lysine site: K90) (UniProt P15151) | 3.33
33 | PDCD6IP (lysine site: K285) (UniProt Q8WUM4) | 15.7
34 | DYNC1H1 (lysine site: K3480) (UniProt Q14204) | 1.73 (active)
35 | HEXB (lysine site: K517) (UniProt P07686) | 2.41
36 | LGALS1 (lysine site: K130) (UniProt P09382) | 2.14
37 | STOML2 (lysine site: K254) (UniProt Q9UJZ1) | 5.22
38 | NUCB1 (lysine site: K205) (UniProt Q02818) | 4.75
39 | SLC25A5 (lysine site: K147) (UniProt P05141) | 4.57
40 | MTDH (lysine site: K195) (UniProt Q86UE4) | 1.36 (active)
